{"source": "paper PMC3919609", "about": "“Deep sequencing of large library selections allows computational discovery of diverse sets of zinc fingers that bind common targets”", "assay_in_all_cases": "Zn; 100 nM beta-estradiol; yeast GFP reporter, 12 h induction, 3 biological replicates", "key": {"[1]": {"biological_target": "RA three-finger array, finger 2 TSWNLRS (synthetic construct (mouse Zif268 …, UniProt P08046 333-418, E352N;T354R;R355A;R377T;D379W;H380N;T382R;T383S;D407A;E408N;R409L;K410V))", "conditions": "tags: estrogen receptor LBD - VP16 fusion (left out); vector residues GT and GS kept at the ends; dsDNA, one strand shown"}, "[2]": {"biological_target": "RA three-finger array, finger 2 RSGNLRS (synthetic construct (mouse Zif268 …, UniProt P08046 333-418, E352N;T354R;R355A;D379G;H380N;T382R;T383S;D407A;E408N;R409L;K410V))", "conditions": "tags: estrogen receptor LBD - VP16 fusion (left out); vector residues GT and GS kept at the ends; dsDNA, one strand shown"}, "[3]": {"biological_target": "RA three-finger array, finger 2 ASSNLRA (synthetic construct (mouse Zif268 …, UniProt P08046 333-418, E352N;T354R;R355A;R377A;D379S;H380N;T382R;T383A;D407A;E408N;R409L;K410V))", "conditions": "tags: estrogen receptor LBD - VP16 fusion (left out); vector residues GT and GS kept at the ends; dsDNA, one strand shown"}, "[4]": {"biological_target": "RA three-finger array, finger 2 QSGNLKS (synthetic construct (mouse Zif268 …, UniProt P08046 333-418, E352N;T354R;R355A;R377Q;D379G;H380N;T382K;T383S;D407A;E408N;R409L;K410V))", "conditions": "tags: estrogen receptor LBD - VP16 fusion (left out); vector residues GT and GS kept at the ends; dsDNA, one strand shown"}, "[5]": {"biological_target": "RA three-finger array, finger 2 TSYNLTR (synthetic construct (mouse Zif268 …, UniProt P08046 333-418, E352N;T354R;R355A;R377T;D379Y;H380N;T383R;D407A;E408N;R409L;K410V))", "conditions": "tags: estrogen receptor LBD - VP16 fusion (left out); vector residues GT and GS kept at the ends; dsDNA, one strand shown"}, "[6]": {"biological_target": "RA three-finger array, finger 2 RADNLTE (synthetic construct (mouse Zif268 …, UniProt P08046 333-418, E352N;T354R;R355A;S378A;H380N;T383E;D407A;E408N;R409L;K410V))", "conditions": "tags: estrogen receptor LBD - VP16 fusion (left out); vector residues GT and GS kept at the ends; dsDNA, one strand shown"}, "[7]": {"biological_target": "Zif268 (Egr1) fingers 1-3 (Mus musculus, UniProt P08046 333-418)", "conditions": "dsDNA, one strand shown"}, "[8]": {"biological_target": "RA three-finger array, finger 2 DSSNLRS (synthetic construct (mouse Zif268 …, UniProt P08046 333-418, E352N;T354R;R355A;R377D;D379S;H380N;T382R;T383S;D407A;E408N;R409L;K410V))", "conditions": "tags: estrogen receptor LBD - VP16 fusion (left out); vector residues GT and GS kept at the ends; dsDNA, one strand shown"}, "[9]": {"biological_target": "RA three-finger array, finger 2 HSSNLTH (synthetic construct (mouse Zif268 …, UniProt P08046 333-418, E352N;T354R;R355A;R377H;D379S;H380N;T383H;D407A;E408N;R409L;K410V))", "conditions": "tags: estrogen receptor LBD - VP16 fusion (left out); vector residues GT and GS kept at the ends; dsDNA, one strand shown"}, "[10]": {"biological_target": "RA three-finger array, finger 2 QSGNLTE (synthetic construct (mouse Zif268 …, UniProt P08046 333-418, E352N;T354R;R355A;R377Q;D379G;H380N;T383E;D407A;E408N;R409L;K410V))", "conditions": "tags: estrogen receptor LBD - VP16 fusion (left out); vector residues GT and GS kept at the ends; dsDNA, one strand shown"}, "[11]": {"biological_target": "RA three-finger array, finger 2 RSDNLTR (synthetic construct (mouse Zif268 …, UniProt P08046 333-418, E352N;T354R;R355A;H380N;T383R;D407A;E408N;R409L;K410V))", "conditions": "tags: estrogen receptor LBD - VP16 fusion (left out); vector residues GT and GS kept at the ends; dsDNA, one strand shown"}}, "data": [{"sequence": "GAGAAGAAG", "values": [{"measurement": "binding signal", "setting": "[1]", "result": "0.437 ± 0.032 mean GFP / mean GFP of Zif268 on its consensus site"}, {"measurement": "binding signal", "setting": "[2]", "result": "0.587 ± 0.052 mean GFP / mean GFP of Zif268 on its consensus site"}]}, {"sequence": "GAGCATAAG", "values": [{"measurement": "binding signal", "setting": "[1]", "result": "0.344 ± 0.012 mean GFP / mean GFP of Zif268 on its consensus site"}, {"measurement": "binding signal", "setting": "[3]", "result": "0.875 ± 0.05 mean GFP / mean GFP of Zif268 on its consensus site"}, {"measurement": "binding signal", "setting": "[2]", "result": "0.264 ± 0.005 mean GFP / mean GFP of Zif268 on its consensus site"}, {"measurement": "binding signal", "setting": "[4]", "result": "0.226 ± 0.01 mean GFP / mean GFP of Zif268 on its consensus site"}]}, {"sequence": "GAGCAGAAG", "values": [{"measurement": "binding signal", "setting": "[5]", "result": "0.098 mean GFP / mean GFP of Zif268 on its consensus site"}, {"measurement": "binding signal", "setting": "[6]", "result": "0.267 ± 0.016 mean GFP / mean GFP of Zif268 on its consensus site"}, {"measurement": "binding signal", "setting": "[1]", "result": "1.13 ± 0.189 mean GFP / mean GFP of Zif268 on its consensus site"}, {"measurement": "binding signal", "setting": "[3]", "result": "0.103 ± 0.004 mean GFP / mean GFP of Zif268 on its consensus site"}, {"measurement": "binding signal", "setting": "[2]", "result": "0.997 ± 0.075 mean GFP / mean GFP of Zif268 on its consensus site"}, {"measurement": "binding signal", "setting": "[4]", "result": "0.174 ± 0.003 mean GFP / mean GFP of Zif268 on its consensus site"}]}, {"sequence": "GCGTGGGCC", "values": [{"measurement": "binding signal", "setting": "[7]", "result": "0.147 mean GFP / mean GFP of Zif268 on its consensus site"}]}, {"sequence": "GAGCACAAG", "values": [{"measurement": "binding signal", "setting": "[8]", "result": "0.498 ± 0.055 mean GFP / mean GFP of Zif268 on its consensus site"}, {"measurement": "binding signal", "setting": "[3]", "result": "0.225 ± 0.031 mean GFP / mean GFP of Zif268 on its consensus site"}, {"measurement": "binding signal", "setting": "[9]", "result": "0.472 ± 0.086 mean GFP / mean GFP of Zif268 on its consensus site"}, {"measurement": "binding signal", "setting": "[4]", "result": "0.219 ± 0.008 mean GFP / mean GFP of Zif268 on its consensus site"}]}, {"sequence": "GCGTGGGGG", "values": [{"measurement": "binding signal", "setting": "[7]", "result": "0.059 mean GFP / mean GFP of Zif268 on its consensus site"}]}, {"sequence": "GAGCAAAAG", "values": [{"measurement": "binding signal", "setting": "[10]", "result": "0.251 ± 0.044 mean GFP / mean GFP of Zif268 on its consensus site"}, {"measurement": "binding signal", "setting": "[2]", "result": "0.138 ± 0.011 mean GFP / mean GFP of Zif268 on its consensus site"}, {"measurement": "binding signal", "setting": "[4]", "result": "0.463 ± 0.041 mean GFP / mean GFP of Zif268 on its consensus site"}]}, {"sequence": "GCGTGGGCG", "values": [{"measurement": "binding signal", "setting": "[7]", "result": "1 mean GFP / mean GFP of Zif268 on its consensus site"}]}, {"sequence": "GCGTGGGAG", "values": [{"measurement": "binding signal", "setting": "[7]", "result": "0.755 mean GFP / mean GFP of Zif268 on its consensus site"}]}, {"sequence": "GAGGAGAAG", "values": [{"measurement": "binding signal", "setting": "[5]", "result": "0.873 ± 0.063 mean GFP / mean GFP of Zif268 on its consensus site"}, {"measurement": "binding signal", "setting": "[1]", "result": "0.103 ± 0.007 mean GFP / mean GFP of Zif268 on its consensus site"}, {"measurement": "binding signal", "setting": "[11]", "result": "0.986 ± 0.121 mean GFP / mean GFP of Zif268 on its consensus site"}, {"measurement": "binding signal", "setting": "[2]", "result": "0.149 ± 0.009 mean GFP / mean GFP of Zif268 on its consensus site"}]}, {"sequence": "GCGTGGGTG", "values": [{"measurement": "binding signal", "setting": "[7]", "result": "0.878 mean GFP / mean GFP of Zif268 on its consensus site"}]}]}
